The sample as a whole holds a higher share of hits than the screen did.
ClpP mod = qHTS Assay for Activators of ClpP | 1.9% of 340,000 active | purified B. subtilis ClpP, FRET peptide cleavage, 20 min | Potency, µM (highest dose often 57.5 µM), without a hit: at the highest dose activity change, negative = active | ATP-dependent Clp protease proteolytic subunit (Bacillus subtilis (strain 168)), P80244 | AID 651965, 2013; active = well fitted falling curve with a large enough effect; inconclusive = small, poorly fitted or top-dose-only effect; inactive = no such curve, though single readings can be large or run the other way; also: potency is read from the fitted curve at half-maximal effect; the source files actives as falling curves though it sought activators and does not explain the sign; nearly all actives have a fitted effect of over 65% in size
Target sequence (P80244 whole entry, looked up): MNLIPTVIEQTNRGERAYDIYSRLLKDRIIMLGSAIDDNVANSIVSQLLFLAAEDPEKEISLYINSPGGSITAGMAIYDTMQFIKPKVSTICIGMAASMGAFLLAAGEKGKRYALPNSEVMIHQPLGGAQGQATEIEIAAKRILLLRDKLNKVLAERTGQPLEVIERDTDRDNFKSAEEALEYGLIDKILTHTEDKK
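ClpP 10 microg/mL final, pH 8 Tris/KCl buffer with BSA, glycerol, Tween-20; compound pinned in; FRET-FV substrate; RT 20 min; Ex320/Em430; ΔFRET vs ADEP 5.8 microM, DMSO, no enzyme.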
Mito fusion yeast = blocks mitochondrial division or promotes mitochondrial fusion. S. cerevisiae fusion-defective mutant growth rescue, CellTiterGlo 48 h. Potency, µM (series often up to 46.1 µM), for the others: at the highest dose growth rescue (activation), actives largely listed as activators. 0.23% of 320,000 active. AID 485298; also: potency is read from the fitted curve at half-maximal effect; % of control where 0% means no effect; nearly all actives have a fitted effect of over 45% in size
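Growth-rescue viability read-out: after 48 h at the non-permissive 37C in glycerol/ethanol YPEG, yeast mitochondrial fusion mutants are measured by CellTiterGlo luminescence; compounds (23 nl pinned per well) restoring growth score as division inhibitors or fusion activators.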
ASM inhibitor = inhibitors of human secretory acid sphingomyelinase | 0.006% of 340,000 active | placental ASM, HMU-PC fluorogenic substrate, 60 min | Potency, µM (doses to about 57.5 µM), without a hit: top-dose activity change, negative = inhibition, most hits filed as inhibitors; also: potency is read from the fitted curve at half-maximal effect
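HMU-PC0 cleavage (9 uM final) by human placental ASM, 60 min at 37 °C following 10 min compound exposure at RT; stopped at pH 10, fluorescence Ex 386/Em 447 nm.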
IDH1 R132H inh = human IDH1 R132H inhibition; Potency, µM (doses to about 76.6 µM), inactives show top-dose activity change, negative = inhibition, actives largely listed as inhibitors; AID 602179; 0.093% of 390,000 active; O75874; IDH1-R132H enzyme, NADPH consumption, diaphorase/resazurin fluorescence; also: potency is read from the fitted curve at half-maximal effect; % is scaled to controls: 0 for no effect and ±100 for the full control effect; nearly all actives have a fitted effect of over 65% in size
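IDH1-R132H (0.5 ug/mL) preincubated 30 min with compound, then NADPH (0.016 mM) and alpha-KG (2 mM) added; 80 min at RT, pH 7.5. Remaining NADPH coupled via diaphorase/resazurin to fluorescence (540/590 nm); concentration-response curves normalized to no-enzyme control.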
RGS4 inh = blocks human RGS4-accelerated GTP hydrolysis. 0.039% of 390,000 active. Potency, µM (series often up to 114 µM), for the others: top-dose activity change, negative = inhibition, usual class: inhibitors. P49798. Transcreener GDP fluorescence polarization, RGS4-accelerated GTP hydrolysis; also: potency is read from the fitted curve at half-maximal effect; % is scaled to controls: 0 for no effect and ±100 for the full control effect; nearly all actives have a fitted effect of over 75% in size
Target sequence (P49798 whole entry, looked up): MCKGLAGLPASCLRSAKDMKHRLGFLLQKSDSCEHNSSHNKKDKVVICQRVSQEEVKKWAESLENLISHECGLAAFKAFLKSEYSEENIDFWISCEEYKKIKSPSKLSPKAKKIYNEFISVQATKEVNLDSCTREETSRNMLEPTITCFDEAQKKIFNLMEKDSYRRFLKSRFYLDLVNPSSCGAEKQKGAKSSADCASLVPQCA
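MLSMR compounds (23 nl, pin-transferred) preincubated 10 min at room temperature with a 500nM (2x) first reagent, then RGS4 at 900nM (2x) plus Transcreener GDP mix added; fluorescence polarization (620/688 nm) read before and after 90 min at 30 °C.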
LDHA inh = inhibitors of human lactate dehydrogenase A | P00338 | purified LDHA, NADH/diaphorase-resazurin fluorescence; hits give low values | activity change, % (values are at about 110 or 230 µM) | 0.15% of 480,000 active | AID 1347041; in the data active = activity change below about -30%; inconclusive = mostly about -25% to -30%;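 also: plate controls were DMSO wells for no effect and wells without enzyme for full effect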
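Human LDH5 (2 nM) was incubated with 0.06 mM NADH and 0.2 mM pyruvate for 5 min at room temperature in Tris pH 7.4. Remaining NADH was coupled through diaphorase/resazurin, and resorufin fluorescence was read at 0 and 20 min.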
* = called active by the depositor; i = inactive; ? = inconclusive; . = no result given; [ ] = another dose, or the depositor's remark. Unless noted, calls follow the shape of the dose curve; as a rule, active = well fitted curve in the direction sought with a large enough effect; inconclusive = small, poorly fitted or top-dose-only effect, or another doubt; inactive = no such curve, though single readings can be large; an effect the other way counts as inactive or inconclusive.

SMILES	ClpP mod	Mito fusion yeast	ASM inhibitor	IDH1 R132H inh	RGS4 inh	LDHA inh
Cc1cc(-c2ccccc2)[nH]c(=O)c1S(=O)(=O)c1ccc(Cl)cc1	?	0%	283%	9%	-10%	-7
O=c1[nH]c2cc3c(cc2cc1CN(CCCO)Cc1nnnn1Cc1ccc(F)cc1)OCO3	32µM*	0%	22%	2%	11%	-4
Nc1c(C(=O)OCC2CCCO2)c2nc3ccccc3nc2n1C1CCCC1 (stereo not drawn)	25µM*	0%	i	3%	-2%	0
CCN1C2=NCCCN2c2cc(C)c(C)cc21	28µM*	2%	-2%	3%	?	-2
COc1cc(CN(C(=O)c2ccc3c(c2)NC(=O)C(C)S3)C2CC2)ccc1OC(F)F (stereo not drawn)	.	.	.	.	.	1
O=C(COC(=O)c1cc(S(=O)(=O)N2CCOCC2)ccc1O)NCC1CCCO1 (stereo not drawn)	35µM*	-3%	3%	-3%	-22%	-6
O=C(NCc1ccco1)C(c1ccco1)N(Cc1cccs1)C(=O)Cn1nnc2ccccc21 (stereo not drawn)	-1%	6%	-4%	1%	-9%	-6
Cc1nn(C)c2ncc(NC(=O)CCc3ncc(-c4ccccc4F)o3)cc12	.	.	.	.	.	8
CCNc1c(NC(=O)NCC(C)C)c(=O)oc2ccccc12	.	.	.	.	.	12
CCC(C)NC(=O)CSc1nnc(-c2cc(-c3cccs3)nc3ccccc23)o1 (stereo not drawn)	25µM*	4%	289%	-2%	10%	-9
O=C1CC(C(=O)Nc2ccc(C(=O)O)cc2)C(c2ccccc2)O1 (stereo not drawn)	-3%	2%	-1%	8%	23%	-4
COCc1cc(C)nc(OCC(=O)N/N=C/c2ccco2)c1C#N	14µM*	-4%	8%	4%	-14%	0
COc1ccc(OC)c(/C=C2\Oc3cc(OC(=O)c4ccc(C(C)(C)C)cc4)ccc3C2=O)c1	.	.	.	.	.	1
CCCN1C(=O)c2ccccc2CC1(C)C(=O)NC1CCCCC1 (stereo not drawn)	1%	.	.	.	-5%	-5
N#Cc1nc(-c2ccc(OCc3ccccc3)cc2)oc1N1CCCCC1	.	.	.	.	.	8
COc1ccccc1-c1nnc(SCC(=O)Nc2ccccc2C#N)n1-c1ccc(C)cc1	.	.	.	.	.	5
O=C(Cn1nc(-c2ccc(Cl)cc2)c2ccccc2c1=O)N1CCCCC1	.	.	.	.	.	1
Cc1c(CC(=O)NCC(=O)O)c(=O)oc2cc3occ(-c4ccccc4)c3cc12	-2%	1%	68%	-1%	-2%	-85*
COc1ccc(N2C(=O)C(Cl)=C(Nc3ccccc3O)C2=O)cc1	32µM*	4%	-2%	-2%	-25%	6
CCN(CC)CCCNC(=O)c1cn(CC(C)C)c(=O)c2c1c1ccccc1n2C	16µM*	-4%	9%	-6%	-15%[56.9 µM]	0
CCCCc1c(C)[nH]n(-c2nc(C)c(C(=O)Nc3ccccc3)s2)c1=O	.	.	.	.	.	-3
CCc1cccc(CC)c1NC(=O)c1nn(C)c(=O)c2ccccc12	.	.	.	.	.	1
COCCNC(=O)c1ccc2c(c1)NC(=O)C(CS(=O)(=O)Cc1ccc(F)cc1Cl)N2 (stereo not drawn)	16µM*	.	.	-26%	-3%	2
Cc1ccc(N2C(=O)C(CN3CCCC3)C2c2ccccc2)cc1 (stereo not drawn)	.	-10%	6%	-2%	-13%	-3
O=C(O)c1ccc(Cl)c(S(=O)(=O)N(Cc2ccccc2)c2ccccc2)c1	.	4%	9%	?	11%	-3
O=C(/C(C=Nc1cccc(Cl)c1)=C(/O)c1ccco1)C(F)(F)F	.	.	.	.	.	9
O=C(O)C/C(=C/c1ccc(Cl)cc1Cl)c1nc2ccccc2o1	.	.	.	.	.	2
COCCOC(=O)C1=C(C)NC2=C(C(=O)CC(C)(C)C2)C1c1cccnc1 (stereo not drawn)	28µM*	-2%	i	5%	-18%	1
CCC(=O)Nc1nnc(-c2ccncc2)s1	16µM*	-1%	39%	1%	8%	0
Cc1cc(C(=O)NC(c2ccc3c(c2)OCCCO3)C(C)C)c(C)s1 (stereo not drawn)	.	.	.	.	.	12

Screening results from PubChem BioAssay.
